PubChem BioAssay (EPA / NIEHS)
Calls of active or inactive are those of the source. How the source made its calls: active means hit-call score of the fitted dose curve at least 0.9, where 1 is the maximum; inactive means score below 0.9.

Tests used:
[1] = read-out: Forkhead box O1 (FOXO1), FOXO1 (gene 2308); assay: LTEA_HepaRG_FOXO1: Life Technologies and Expression Analysis (LTEA) Assay for Forkhead box O1 (FOXO1) using HepaRG (AID 2283456); details: mRNA level, 48 h; actives raise or lower the signal
Procedure, shortened: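 Differentiated HepaRG cells, in serum-free induction medium with 0.5% DMSO, exposed 48 h in duplicate to 8-point half-log series from 100 uM. FOXO1 mRNA measured by TaqMan qRT-PCR, normalized to ACTB, GAPDH, POLR2A; bidirectional fit versus DMSO.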

[2] = read-out: growth arrest and DNA damage 45 (GADD45A), GADD45A (gene 1647); assay: LTEA_HepaRG_GADD45A: Life Technologies and Expression Analysis (LTEA) Assay for growth arrest and DNA damage 45 (GADD45A) using HepaRG (AID 2283458); details: mRNA level, 48 h; actives raise or lower the signal
Procedure, shortened: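 Cells plated and cultured 48 h, switched to serum-free induction medium, then dosed for 48 h (100 uM top, half-log dilutions, 0.5% DMSO). RNA was isolated and transcript measured by Fluidigm qRT-PCR.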

[3] = read-out: Forkhead box O3 (FOXO3), FOXO3 (gene 2309); assay: LTEA_HepaRG_FOXO3: Life Technologies and Expression Analysis (LTEA) Assay for Forkhead box O3 (FOXO3) using HepaRG (AID 2283459); details: mRNA level, 48 h; actives raise or lower the signal
Procedure, shortened: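 Differentiated human HepaRG cells, 48 h post-plating, exposed in duplicate for 48 h in serum-free induction medium; 8-point half-log series from 100 uM in 0.5% DMSO. FOXO3 mRNA by TaqMan qRT-PCR, normalized to ACTB/GAPDH/POLR2A; bidirectional fit versus DMSO.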

[4] = read-out: ABC Transporter (ABCB1), ABCB1 (gene 5243); assay: LTEA_HepaRG_ABCB1: Life Technologies and Expression Analysis (LTEA) Assay for ABC Transporter (ABCB1) using HepaRG (AID 2283460); details: mRNA level, 48 h; actives raise or lower the signal
Procedure, shortened: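 HepaRG cells exposed in duplicate for 48 h in serum-free induction medium to eight half-log concentrations up to 100 uM in 0.5% DMSO. ABCB1 mRNA quantified by qRT-PCR, normalised to ACTB, GAPDH and POLR2A; fitted bidirectionally versus DMSO.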

[5] = read-out: growth arrest and DNA damage 45 (GADD45B), GADD45B (gene 4616); assay: LTEA_HepaRG_GADD45B: Life Technologies and Expression Analysis (LTEA) Assay for growth arrest and DNA damage 45 (GADD45B) using HepaRG (AID 2283461); details: mRNA level, 48 h; actives raise or lower the signal
Procedure, shortened: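 Differentiated human HepaRG cells in serum-free induction medium exposed 48 h in duplicate to eight concentrations, top 100 uM, half-log steps, 0.5% DMSO. GADD45B mRNA by TaqMan qRT-PCR, normalized to ACTB, GAPDH, POLR2A; bidirectional fit versus DMSO.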

[6] = read-out: ABC Transporter (ABCC3), ABCC3 (gene 8714); assay: LTEA_HepaRG_ABCC3: Life Technologies and Expression Analysis (LTEA) Assay for ABC Transporter (ABCC3) using HepaRG (AID 2283462); details: mRNA level, 48 h; actives raise or lower the signal
Procedure, shortened: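 Differentiated human HepaRG cells exposed 48 h in serum-free induction medium, 0.5% DMSO vehicle, 8-point half-log series to 100 uM in duplicate. ABCC3 mRNA by qRT-PCR, normalised to ACTB, GAPDH, POLR2A; bidirectional fit vs DMSO.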

[7] = read-out: ABC Transporter (ABCB11), ABCB11 (gene 8647); assay: LTEA_HepaRG_ABCB11: Life Technologies and Expression Analysis (LTEA) Assay for ABC Transporter (ABCB11) using HepaRG (AID 2283463); details: mRNA level, 48 h; actives raise or lower the signal
Procedure, shortened: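 Differentiated human HepaRG cells in serum-free induction medium, dosed in duplicate for 48 h. Eight-point half-log series from 100 uM in 0.5% DMSO; ABCB11 mRNA by qRT-PCR, normalized to ACTB, GAPDH, POLR2A, fitted bidirectionally versus DMSO.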

[8] = read-out: ABC Transporter (ABCC2), ABCC2 (gene 1244); assay: LTEA_HepaRG_ABCC2: Life Technologies and Expression Analysis (LTEA) Assay for ABC Transporter (ABCC2) using HepaRG (AID 2283464); details: mRNA level, 48 h; actives raise or lower the signal
Procedure, shortened: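 Differentiated HepaRG cells in serum-free induction medium exposed 48 h to eight half-log concentrations up to 100 uM, 0.5% DMSO, in duplicate. ABCC2 mRNA measured by qRT-PCR (TaqMan, Fluidigm), normalized to ACTB, GAPDH and POLR2A. Fitted in both directions against DMSO.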

[9] = read-out: Broad substrate specificity ATP-binding cassette transporter ABCG2 (Homo sapiens) (UniProt Q9UNQ0); assay: LTEA_HepaRG_ABCG2: Life Technologies and Expression Analysis (LTEA) Assay for ABC Transporter (ABCG2) using HepaRG (AID 2283465); details: mRNA level, 48 h; actives raise or lower the signal
Procedure, shortened: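 Differentiated HepaRG cells were exposed for 48 h in serum-free induction medium to 8 half-log concentrations, top 100 uM, in 0.5% DMSO. ABCG2 mRNA was measured by qRT-PCR, normalized to ACTB, GAPDH and POLR2A, with bidirectional fitting versus DMSO.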

[10] = read-out: ATP-citrate lyase (ACLY), ACLY (gene 47); assay: LTEA_HepaRG_ACLY: Life Technologies and Expression Analysis (LTEA) Assay for ATP-citrate lyase (ACLY) using HepaRG (AID 2283466); details: mRNA level, 48 h; actives raise or lower the signal
Procedure, shortened: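 Differentiated HepaRG cells exposed 48 h in serum-free induction medium to eight half-log concentrations up to 100 uM in 0.5% DMSO, duplicates. Transcript measured by Fluidigm TaqMan qRT-PCR, normalized to ACTB, GAPDH, POLR2A; bidirectional fit versus DMSO.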

[11] = read-out: Peroxisomal acyl-coenzyme A oxidase 1 (ACOX1) gene, ACOX1 (gene 51); assay: LTEA_HepaRG_ACOX1: Life Technologies and Expression Analysis (LTEA) Assay for Peroxisomal acyl-coenzyme A oxidase 1 (ACOX1) gene using HepaRG (AID 2283467); details: mRNA level, 48 h; actives raise or lower the signal
Procedure, shortened: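 HepaRG cells, plated 48 h then switched to serum-free induction medium, were exposed in duplicate for 48 h to 8-point half-log concentrations up to 100 uM in 0.5% DMSO. ACOX1 mRNA was measured by qRT-PCR, normalized to ACTB/GAPDH/POLR2A, and fitted bidirectionally versus DMSO.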

[12] = read-out: Alkaline Phosphatase, Placental (ALPP) gene, ALPP (gene 250); assay: LTEA_HepaRG_ALPP: Life Technologies and Expression Analysis (LTEA) Assay for Alkaline Phosphatase, Placental (ALPP) gene using HepaRG (AID 2283468); details: mRNA level, 48 h; actives raise or lower the signal
Procedure, shortened: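 HepaRG cells plated 48 h, then exposed in duplicate for 48 h in serum-free induction medium to 8-point half-log series from 100 uM in 0.5% DMSO. ALPP mRNA by TaqMan qRT-PCR, normalized to ACTB/GAPDH/POLR2A; bidirectional fit versus DMSO.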

[13] = read-out: Bcl-2 (BAD) gene, BAD (gene 572); assay: LTEA_HepaRG_BAD: Life Technologies and Expression Analysis (LTEA) Assay for Bcl-2 (BAD) gene using HepaRG (AID 2283469); details: mRNA level, 48 h; actives raise or lower the signal
Procedure, shortened: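 Differentiated HepaRG cells were exposed in duplicate in 0.5% DMSO for 48 h to eight-point half-log concentrations up to 100 uM. BAD mRNA was measured by Fluidigm TaqMan qRT-PCR, normalized to ACTB, GAPDH and POLR2A, and fitted bidirectionally against DMSO.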

[14] = read-out: Bcl-2 (BAX) gene, BAX (gene 581); assay: LTEA_HepaRG_BAX: Life Technologies and Expression Analysis (LTEA) Assay for Bcl-2 (BAX) gene using HepaRG (AID 2283470); details: mRNA level, 48 h; actives raise or lower the signal
Procedure, shortened: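 HepaRG (human liver), 48 h exposure, duplicate wells. 8-pt curve, half-log from 100 uM, 0.5% DMSO. BAX transcript by TaqMan qRT-PCR; ACTB/GAPDH/POLR2A normalization; gain or loss vs DMSO baseline.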

[15] = read-out: adenosine kinase (ADK) gene, ADK (gene 132); assay: LTEA_HepaRG_ADK: Life Technologies and Expression Analysis (LTEA) Assay for adenosine kinase (ADK) gene using HepaRG (AID 2283471); details: mRNA level, 48 h; actives raise or lower the signal
Procedure, shortened: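 ADK expression quantified by qRT-PCR, normalised to three housekeeping genes, after 48 h exposure of HepaRG cells to eight concentrations (top 100 uM, half-log steps, duplicate, 0.5% DMSO). Up- or down-regulation fitted relative to vehicle.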

[16] = read-out: Alpha-fetoprotein (AFP) gene, AFP (gene 174); assay: LTEA_HepaRG_AFP: Life Technologies and Expression Analysis (LTEA) Assay for Alpha-fetoprotein (AFP) gene using HepaRG (AID 2283472); details: mRNA level, 48 h; actives raise or lower the signal
Procedure, shortened: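 HepaRG, single lot; 48 h post-plating -> serum-free induction medium; cpd 8-pt, 100 uM top, half-log, 0.5% DMSO, duplicate, 48 h. RNA -> qRT-PCR AFP, norm ACTB/GAPDH/POLR2A. Bidirectional fit vs DMSO.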

BCL2L11 (gene 10018) = assay: LTEA_HepaRG_BCL2L11: Life Technologies and Expression Analysis (LTEA) Assay for Bcl-2 (BCL2L11) gene using HepaRG (AID 2283473); details: mRNA level, 48 h; actives raise or lower the signal
Procedure, shortened: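 Differentiated human HepaRG cells were exposed 48 h in serum-free induction medium to eight half-log concentrations up to 100 uM in 0.5% DMSO, in duplicate. BCL2L11 mRNA was quantified by TaqMan qRT-PCR, normalized to ACTB, GAPDH and POLR2A; induction or repression fitted versus DMSO.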

[17] = read-out: Apolipoprotein A-V (APOA5) gene, APOA5 (gene 116519); assay: LTEA_HepaRG_APOA5: Life Technologies and Expression Analysis (LTEA) Assay for Apolipoprotein A-V (APOA5) gene using HepaRG (AID 2283474); details: mRNA level, 48 h; actives raise or lower the signal
Procedure, shortened: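 Differentiated HepaRG cells in serum-free induction medium, exposed 48 h in duplicate to eight half-log concentrations topping at 100 uM (0.5% DMSO). APOA5 mRNA by Fluidigm TaqMan qRT-PCR, normalized to ACTB, GAPDH and POLR2A; bidirectional fit versus DMSO.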

[18] = read-out: Apoptosis regulator Bcl-2 (Homo sapiens) (UniProt P10415); assay: LTEA_HepaRG_BCL2: Life Technologies and Expression Analysis (LTEA) Assay for Bcl-2 gene using HepaRG (AID 2283475); details: mRNA level, 48 h; actives raise or lower the signal
Procedure, shortened: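 HepaRG, plated 48 h then switched to serum-free induction medium; dosed 48 h, 8 conc. (max 100 uM, half-log steps), duplicate, 0.5% DMSO. Lysis in RLT, RNA isolated, TaqMan qRT-PCR for BCL2; ACTB/GAPDH/POLR2A normalisation; bidirectional fit vs DMSO.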

[19] = CEETOX_H295R_TESTO: CeeTox H295R High-throughput Steroidogenesis Assay for Testosterone (TESTO) (AID 2283457); details: actives raise or lower the signal
Procedure, shortened: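 H295R adrenal cells, passage ≤10, exposed to chemicals for 48 h. Testosterone in medium measured by MTBE extraction and HPLC-MS/MS against a 7-point standard curve. Bidirectional fit versus DMSO; MTT viability checked in the same wells.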

Measured: AC50

Sequence of Apoptosis regulator Bcl-2 (Homo sapiens) (P10415 whole entry, looked up): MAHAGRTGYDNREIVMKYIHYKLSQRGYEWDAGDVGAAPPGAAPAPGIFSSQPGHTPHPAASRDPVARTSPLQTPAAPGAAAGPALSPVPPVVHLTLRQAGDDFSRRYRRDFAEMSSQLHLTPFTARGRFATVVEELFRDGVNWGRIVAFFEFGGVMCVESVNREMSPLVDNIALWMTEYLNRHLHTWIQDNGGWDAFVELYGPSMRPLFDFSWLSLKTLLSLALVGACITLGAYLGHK
Sequence of Broad substrate specificity ATP-binding cassette transporter ABCG2 (Homo sapiens) (Q9UNQ0 whole entry, looked up): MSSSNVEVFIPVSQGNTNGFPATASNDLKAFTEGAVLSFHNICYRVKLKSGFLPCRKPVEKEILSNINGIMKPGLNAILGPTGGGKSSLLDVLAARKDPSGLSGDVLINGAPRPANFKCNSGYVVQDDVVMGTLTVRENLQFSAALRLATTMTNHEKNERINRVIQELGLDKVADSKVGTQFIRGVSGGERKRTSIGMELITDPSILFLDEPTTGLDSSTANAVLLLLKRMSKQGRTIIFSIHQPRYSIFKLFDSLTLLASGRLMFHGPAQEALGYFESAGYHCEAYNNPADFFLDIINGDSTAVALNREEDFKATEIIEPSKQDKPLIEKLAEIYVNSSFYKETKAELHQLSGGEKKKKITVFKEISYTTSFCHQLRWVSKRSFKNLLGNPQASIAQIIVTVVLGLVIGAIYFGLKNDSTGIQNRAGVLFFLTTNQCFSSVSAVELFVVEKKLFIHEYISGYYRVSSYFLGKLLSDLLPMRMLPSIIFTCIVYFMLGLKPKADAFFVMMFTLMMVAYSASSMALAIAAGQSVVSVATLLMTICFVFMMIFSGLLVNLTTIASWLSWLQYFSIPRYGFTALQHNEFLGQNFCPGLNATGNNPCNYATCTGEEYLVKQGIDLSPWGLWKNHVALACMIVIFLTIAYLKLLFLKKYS

O=C1NC(=O)C(c2ccccc2)(c2ccccc2)N1
active: [8] 50 µM
inactive: [1] | [2] | [3] | [4] | [5] | [6] | [7] | [9] | [10] | [11] | [12] | [13] | [14] | [15] | [16] | BCL2L11 (gene 10018) | [17] | [18]

O=C(Oc1ccccc1)c1cccc(C(=O)Oc2ccccc2)c1
inactive: [1] | [19] | [2] | [3] | [4] | [5] | [6] | [7] | [8] | [9] | [10] | [11] | [12] | [13] | [14] | [15] | [16] | BCL2L11 (gene 10018) | [17] | [18]

CC1=C(C)S(=O)(=O)CCS1(=O)=O
inactive: [1] | [19] | [2] | [8] | [9] | [10] | [11] | [12] | [13] | BCL2L11 (gene 10018)
active: [3] 14.7 µM | [4] 50 µM | [5] 88.8 µM | [6] 171 nM | [7] 81 µM | [14] 50 µM | [15] 277 nM | [16] 80.3 µM | [17] 187 nM | [18] 88.4 µM

NC=O
inactive: [1] | [2] | [3] | [4] | [5] | [6] | [7] | [8] | [9] | [10] | [11] | [12] | [13] | [14] | [15] | [16] | BCL2L11 (gene 10018) | [17] | [18]

CCC(C)N(C)C(=O)c1cc2ccccc2c(-c2ccccc2Cl)n1 (stereo not drawn)
active: [4] 5.38 µM | [8] 7.48 µM | [9] 4.44 µM | [16] 31.8 µM | BCL2L11 (gene 10018) 31.8 µM
inactive: [1] | [19] | [2] | [3] | [5] | [6] | [7] | [10] | [11] | [12] | [13] | [14] | [15] | [17] | [18]
